Epigenetic derep = Quantitative High-Throughput Screen for Regulators of Epigenetic Control | murine LDR cells, GFP reporter derepression, 30 h | Potency, µM (doses to about 53.9 µM), without a hit: top-dose GFP activation, hits mostly activators | actives 0.2% (n = 280,000); note: % of control where 0% means no effect; nearly all actives have a fitted effect of over 60% in size
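GFP-positive cell count by laser-scanning cytometry (objects 20–120 um) after 30 h, 37 C compound exposure of murine LDR cells; reporter is CMV-GFP integrated at a silenced locus, inducible by HDAC or DNMT inhibitors.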
RORgamma inh = qHTS for inhibitors of ROR gamma transcriptional activity; Drosophila S2 Gal4-RORgamma UAS-luciferase reporter, 20 h; Potency, µM (highest dose often 53.6 µM), for the others: top-dose activity change, negative = inhibition, usual class: inhibitors; actives 5.4% (n = 310,000); note: % is set by controls: 0 for no effect and ±100 for the full control effect; nearly all actives have a fitted effect of over 60% in size
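Drosophila Schneider cells stably carrying a metallothionein-driven Gal4 DBD–ROR gamma fusion and a UAS-Photinus luciferase reporter were exposed to compound for 1 hr, then induced with copper sulfate (700 uM final) for 20 hr at ambient temperature before luminescence reading.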
ClpP mod = qHTS Assay for Activators of ClpP. ATP-dependent Clp protease proteolytic subunit (Bacillus subtilis (strain 168)), P80244. purified B. subtilis ClpP, FRET peptide cleavage, 20 min. Potency, µM (highest dose often 57.5 µM), inactives show at the top dose activity change, negative = active. actives 1.9% (n = 340,000). AID 651965, 2013; active = well fitted falling curve with a large enough effect; inconclusive = small, poorly fitted or top-dose-only effect; inactive = no such curve, though single readings can be large or run the other way; note: the source files actives as falling curves though it sought activators and does not explain the sign; nearly all actives have a fitted effect of over 65% in size
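FRET quenching reversal measured ClpP activation: 10 microg/mL B. subtilis ClpP at pH 8 with the FRET-FV decapeptide, read at 430 nm after 320 nm excitation. The 20-min minus 0-min signal was scaled between DMSO/no-enzyme wells and ADEP (5.8 microM final).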
Sfp PPTase inh = qHTS Assay for Inhibitors of Bacillus subtilis Sfp phosphopantetheinyl transferase (PPTase) | 4'-phosphopantetheinyl transferase ffp (Bacillus subtilis), Q9F4F7 | Biochemical Sfp PPTase activity, qHTS | Potency, µM, inactives show largest response in the series, negative = inhibition, actives largely listed as inhibitors | actives 3.5% (n = 310,000) | AID 1490, 2009;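 note: the enzyme is Sfp with the accession as filed and its product quenches rhodamine fluorescence; 0% = enzyme reaction without inhibitor and -100% = no enzyme wells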
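Fluorescence-quenching assay with 15 nM Sfp, 5 uM rhodamine-CoA and 12.5 uM BHQ-2-labelled ybbR peptide in pH 7.6 Hepes/MgCl2 buffer. Enzyme was pre-incubated with compound for 15 min at room temperature. Rate was taken from the 30-min fluorescence change (525/598 nm).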
PINK1 expr mod = A Quantitative High throughput Screen to Identify Chemical Modulators of PINK1 Expression; PINK1 immunofluorescence, high-content cytometry, 24 h; Potency, µM (series often up to 76.6 µM), without a hit: top-dose activation (PINK1 increase), usual class: activators; actives 0.2% (n = 410,000); AID 624263, 2012; active = well fitted activation curve with a large enough effect; inconclusive = small, poorly fitted or top-dose-only effect; cell line not stated here; note: % of control where 0% means no effect; nearly all actives have a fitted effect of over 65% in size
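Compound titrations (5 concentrations, 24 h) on a stable cell line; DMSO and CCCP controls. Endpoint: fixed-cell PINK1 immunofluorescence with mitochondrial, cell and nuclear markers, scanned by microplate cytometer.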
VP16 counter = VP16 counterscreen qHTS for inhibitors of ROR gamma transcriptional activity. Drosophila S2 Gal4-VP16 UAS-luciferase, luminescence, 20 h. AID 2546, 2010. actives 3.5% (n = 310,000). Potency, µM (highest dose often 53.6 µM), without a hit: top-dose activity, negative = inhibition, hits mostly inhibitors;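 note: Gal4-VP16 expression switched on by copper sulfate through the metallothionein promoter; % is set by controls: 0 for no effect and ±100 for the full control effect; nearly all actives have a fitted effect of over 50% in size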
An asterisk follows results filed as active; ? = inconclusive; nt = no result shown; [ ] = remark or other dose. This is a sample that favours compounds with a hit; in the whole collection about 8.1% have one here. Unless noted, calls come from the whole dose curve; as a rule, active = well fitted curve in the direction sought with a large enough effect; inconclusive = small, poorly fitted or top-dose-only effect, or another doubt; inactive = no such curve, though single readings can be large; an effect the other way counts as inactive or inconclusive. Potency is the fitted concentration of half-maximal effect.

SMILES	Epigenetic derep	RORgamma inh	ClpP mod	Sfp PPTase inh	PINK1 expr mod	VP16 counter
CCN(CC)CCCC(C)N=C(c1ccccc1)c1c(O)n(C)c(=O)n(C)c1=O (stereo unspecified)	-7%	0.63µM*	-10%	12%	-1%	-1%
O=C(CN1CCOCC1)c1ccc(Br)cc1	nt	9%	nt	-9%	3%	2%
O=C(Cc1ccc(Br)cc1)N1CCN(Cc2ccccc2)CC1	1%	9%	0%	-11%	0%	-7%
CN(C)C(=O)Oc1ccc(-c2cn3cc(C(F)(F)F)ccc3n2)cc1	1%	1%	10µM*	5%	2%	-26%
CC(C)N1C(=O)/C(=C/C=C/c2ccco2)C(=O)N(Cc2ccco2)C1=O	?	?	-22%	-81%	3%	?
O=C1NC(=O)N(c2ccc3c(c2)OCO3)C(=O)/C1=C/c1ccc(N2CCCCC2)o1	7%	-2%	-2%	-9%	1%	-3%
CCC(Oc1ccc(Cl)cc1)C(=O)OC1CC2CCC(C1)N2C (stereo unspecified)	0%	nt	nt	5%	nt	nt
O=C1NC(=S)N(c2ccc(F)cc2)C(=O)/C1=C/c1ccccc1O	nt	-17%	0%	-14%	2%	3%
Cc1ccc(-n2nc(C)c3c2NC(=O)CSC3c2ccc3c(c2)OCO3)cc1 (stereo unspecified)	-12%	5%	0%	56µM*	-1%	-3%
O=c1c(-c2ccccc2)c(O)c2ccccc2n1-c1ccccc1	nt	-3%	?	11%	0%	-8%
Cc1cccn2c(=O)c3c(nc12)N1CCC(Cc2ccccc2)CC1C1(C3)C(=O)N(C)C(=O)N(C)C1=O (stereo unspecified)	6%	-5%	-24%	32µM*	-2%	6%
Cc1cccc(N2C(=O)/C(=C/N3CCN(C(=O)c4ccco4)CC3)C(=O)NC2=S)c1	-1%	-25%	16µM*	?	-1%	5%
CN1C(=O)C(=Cc2ccccc2OCc2ccccc2Cl)C(=O)N(C)C1=O	0%	-11%	nt	50µM*	?	-5%
CC(C)OC(=O)C(O)(c1ccc(Cl)cc1)c1ccc(Cl)cc1	nt	-26%	nt	-2%	nt	-3%
COC(=O)c1nc(-c2ccc3c(n2)C(=O)C(N)=C(OC)C3=O)c(N)c(-c2ccc(OC)c(OC)c2O)c1C	-2%	-13%	nt	16µM*	3%	4%
Cc1ccc(/C=C2\C(=O)NC(=S)N(c3ccccc3F)C2=O)s1	0%	?	1%	14µM*	-3%	?
CCn1cc(C=C2C(=O)N(C)C(=O)N(C)C2=O)c2ccccc21	nt	1%	nt	7%	1%	-11%
O=Cc1ccc(O)c(O)c1	-7%	-29%	-1%	32µM*	0%	-3%
CCOC(=O)CC(SP(=S)(OC)OC)C(=O)OCC (stereo unspecified)	nt	-10%	nt	40µM*	nt	-1%
C=C(C)C#N	nt	12%	nt	nt	nt	5%
CCC(=NC(C)c1ccccc1)c1c(O)n(C)c(=O)n(C)c1=O (stereo unspecified)	-1%	?	-3%	-8%	1%[38.3 µM]	13µM*
O=C(NC1CCCCCC1)c1ccc[nH]c1=S	0%	0.45µM*	0%	?	1%	0.79µM*
O=c1[nH]c(O)c(C=NCCc2ccccc2)c(=O)[nH]1	1%	18%	1%	16%	2%	-6%
Cc1ccc(N2C(=O)/C(=C/N3CCN(C(=O)c4ccco4)CC3)C(=O)NC2=S)cc1C	-1%	5%	-4%	45µM*	-1%	5%
CN1C(=O)C(=Cc2ccccc2OCc2ccc(C(=O)O)cc2)C(=O)N(C)C1=O	0%	43%	nt	-28%	3%	18%
